Screens (PubChem)
A selection: hits, their analogues and other compounds. The true share with any hit is near 17%.
TGFb inhibitor = inhibitors of TGF-b signaling; HepG2 CAGA-GFP TGF-b/SMAD3 reporter, GFP fluorescence, 18 h; TGF-beta stimulated, 500 pg/mL final; Potency, µM (top dose mostly 46.1 µM), without a hit: at the top dose activity, negative = inhibition, hits mostly inhibitors; 1.2% of 410,000 active; note: % is set by controls: 0 for no effect and ±100 for the full control effect; nearly all actives have a fitted effect of over 65% in size
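HEPG2 CAGA-GFP cells (1000/well, DMEM with 1% FBS) were pre-incubated 2 h at 37 degrees C, given compound by pin tool, then stimulated with TGF-beta at 500 pg/mL final for 18 h before per-cell GFP fluorescence imaging.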
HT1080-NT tox = kills 2HG-producing HT-1080-NT fibrosarcoma cells; HT-1080-NT fibrosarcoma viability, CellTiter-Glo ATP luminescence, 48 h; Potency, µM (top dose mostly 46.1 µM), inactives show top-dose activity, negative = less viability, most hits filed as cytotoxic; 1.6% of 360,000 active; AID 686970;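 note: NT is the 2HG producing partner of a matched IDH1 knockdown line; 0% = DMSO-treated cells and -100% = media-only wells without cells; nearly all actives have a fitted effect of over 55% in size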
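Toxicity toward the 2HG-producing NT line was scored as %Activity, normalised to DMSO and no-cell wells, from CellTiter-Glo luminescence after 48 hours' treatment.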
DT40 TDP1 CPT = growth inhibition of DT40 Tdp1-/-;hTDP1 cells with camptothecin (screen for TDP1 inhibitors). 12% of 420,000 active. AID 686979. chicken DT40 Tdp1-/-;hTDP1 cells + 20 nM CPT, ATP luminescence, 48 h. Potency, µM (series often up to 46.2 µM), for the others: top-dose activity change, negative = growth inhibition, actives largely listed as inhibitors; note: % is set by controls: 0 for no effect and ±100 for the full control effect; nearly all actives have a fitted effect of over 55% in size
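Chicken DT40 Tdp1-/- cells complemented with human TDP1, 400 cells/well, exposed to compounds plus 20 nM camptothecin for at least 48 h at 37 C; viability read as ATP content by CellTiter-Glo luminescence.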
HepG2 tox = HepG2 cytotoxicity, counter-screen for TGF-b inhibitors; AID 588856; Potency, µM (doses to about 46.1 µM), for the others: at the highest dose activity change, negative = cytotoxicity, usual class: cytotoxic; HepG2 CAGA-GFP viability, ATP luminescence, 18 h; 0.76% of 410,000 active
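CellTiter-Glo luminescence gave cytotoxicity after 18 hours at 37 degrees C. The cells were HepG2 CAGA-GFP in 1% FBS DMEM, stimulated with 500 pg/mL TGF-beta after compound addition. %Activity was normalised to no-cell wells (complete cell-killing) and DMSO (no toxicity), and curves were fitted and classified.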
HT1080 IDH1KD tx = HT-1080 IDH1 knockdown cell toxicity (counter line); HT-1080 IDH1 knockdown viability, ATP luminescence, 48 h; Potency, µM (highest dose often 46.1 µM), inactives show at the top dose activity, negative = toxicity, usual class: cytotoxic; 2% of 360,000 active; AID 686971;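 note: 0% = DMSO wells and -100% = cell-free medium wells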
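After a 2 h attachment period, IDH1KD HT-1080 cells took pin-transferred compound for 48 h at 37 °C; ATP-based luminescence after 10 min room-temperature reagent incubation reported viability.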
DT40 TDP1 no CPT = qHTS for Inhibitors of human tyrosyl-DNA phosphodiesterase 1 (TDP1): qHTS in cells in absence of CPT; DT40 Tdp1-/- hTDP1 cells, no CPT, ATP luminescence, 48 h; Potency, µM (highest dose often 46.2 µM), for inactives: at the top dose activity change, negative = growth inhibition, actives largely listed as inhibitors; 15% of 420,000 active; note: % is set by controls: 0 for no effect and ±100 for the full control effect; nearly all actives have a fitted effect of over 55% in size
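Readout: luminescence from CellTiter-Glo after 30 min in the dark at RT. Cells: DT40 Tdp1-/- with stable hTDP1, 400/well. Exposure: compounds alone, ≥48 hr, 37 °C.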
* = called active by the depositor; u = inconclusive; x = no result shown. Calls come from the whole dose curve; as a rule, active = well fitted curve in the direction sought with a large enough effect; inconclusive = small, poorly fitted or top-dose-only effect, or another doubt; inactive = no such curve, though single readings can be large; an effect the other way counts as inactive or inconclusive. Potency is the fitted concentration of half-maximal effect.

SMILES	TGFb inhibitor	HT1080-NT tox	DT40 TDP1 CPT	HepG2 tox	HT1080 IDH1KD tx	DT40 TDP1 no CPT
Cn1c(Oc2ccccc2)nc2c1c(=O)n(Cc1ccc(Cl)cc1Cl)c(=O)n2C	-6%	x	15µM*	-13%	x	16µM*
CCc1nn2c(=O)c(S(=O)(=O)Nc3ccc(C)c(C)c3)c(C)nc2s1	-6%	x	u	-22%	x	23µM*
CCOC(=O)C1=C(c2ccccc2)NC(SC)=C(C#N)C1c1ccco1 (stereo not drawn)	-24%	3%	18µM*	-8%	-6%	21µM*
CC(C)c1ccc(CN(Cc2ccco2)c2cnc(S(C)(=O)=O)nc2C(=O)Nc2ccc(F)cc2)cc1	u	x	u	-2%	x	21µM*
O=C(/C=C/c1ccc2c(c1)OCO2)c1cccs1	x	x	3.3µM*	x	x	6µM*
C[C@@H](NC(=O)c1[nH]cnc1C(=O)Nc1cccc(Cl)c1)c1ccccc1	u	u	u	-12%	u	u
Fc1ccc(/C=C/c2nccc3ccccc23)cc1	-9%	x	7.1µM*	-23%	x	14µM*
CCOC(=O)c1c(C)oc2ncnc(N3CCN(c4ccc(C)cc4C)CC3)c12	u	x	21µM*	-21%	x	23µM*
CCOc1ccc(/C=C/C(=O)CCC(=O)O)cc1	-12%	18%	-4%	-141%	11%	-13%
Cc1c(C=O)c(Cl)n(C)c(=O)c1C#N	0%	11%	-5%	6%	26%	-1%
COc1ccccc1NC(=S)NC12CN3CN(CN(C3)C1)C2	-1%	8%	-28%	5%	0%	u
COc1cc(OC)c(C2SCCN2S(=O)(=O)c2ccc(F)cc2)cc1OC (stereo not drawn)	u	2%	13µM*	-4%	11%	15µM*
CNc1nc(-c2ccccc2)nc(-c2ccccc2)c1C#N	28%	-8%	u	-2%	20%	-6%
Cn1cc(CN2CCC(C(O)c3cccs3)CC2)c(-c2ccccc2F)n1 (stereo not drawn)	19%	1%	-9%	15%	6%	1%
CCCCN(CC)CCCNC(=S)Nc1ccc2nc(N3CCN(C)CC3)cc(C)c2c1	-1%	18µM*	u	-19%	u	16µM*
CN1CCc2c(sc(/N=C/c3c[nH]c4ccccc34)c2C#N)C1	37%	-5%	u	21%	0%	u
CCOc1ccc(S(=O)(=O)N2CCCCC2)cc1NC(=O)CN1C(=O)NC(C)(c2ccc(C)cc2)C1=O (stereo not drawn)	-9%	-7%	23µM*	0%	-28%	16µM*
Cn1nc(-c2ccccc2)c(-c2nc(-c3cccc(C(F)(F)F)c3)no2)c1Cl	2%	10%	u	-22%	-1%	1.6µM*
CN(CC(CC(=O)Nc1nncs1)c1ccccc1)S(=O)(=O)c1ccc(Br)cc1 (stereo not drawn)	17%	-2%	16µM*	-15%	0%	u
CCCCOc1ccc(C(=O)N2CCN(c3ccc(N4CCOCC4)nn3)CC2)cc1	1%	-5%	23µM*	16%	-11%	u
COc1ccc(C2NCCc3c2[nH]c2ccccc32)cc1COc1ccc(F)cc1 (stereo not drawn)	u	u	u	11µM*	u	21µM*
CCc1cc(-c2onc(C)c2-c2cscn2)c(O)cc1OC	0%	-17%	u	0%	-18%	u
